From PubChem BioAssay come the findings set out here.

What is called viability is a read-out of living cells in per cent, often relative to untreated cells. As a reminder, the inhibition is the relative decrease from the control value, in per cent.

The nature of assay [1]: reducers of endogenous Her2 protein level, primary screen, SKBR3 breast tumor cells, AlphaScreen, ATP viability (AID 461;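 active means Her2 level under about 52% in both replicate screens, with viability over 70% of control, limit read from the data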;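 on Her2 level: lower value means less Her2 protein in the cells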;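 on viability: percent of carrier control wells set as 100% viability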). The conditions noted are these: 18-24 h, measured here: SKBR3 viability, ATP luminescence, at 10 µM. Background: Bead proximity is the source of the signal in Alpha formats.
The target in assay [2] is Receptor tyrosine-protein kinase erbB-2 (Homo sapiens) (UniProt P04626). The description is as above. As to conditions: 18-24 h, at 10 µM, stronger effect = lower value.
Assay [3] in a line: SK-BR-3 cell growth inhibitors, pilot screen, 24 h, human (AID 572;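 active means viability at or below 10% of carrier control in both of two separate runs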;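 further: compound exposure lasted between 18 and 24 h rather than exactly 24 h; 100% = carrier-treated control wells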). As to conditions: SK-BR-3 viability, CellTiter-Glo luminescence, at 10 µM, stronger effect = lower value. For orientation: In ATP-based viability assays light output follows the ATP content of the culture.
Assay [4] is described as follows: HUVEC growth inhibition – cell-based, human, primary screen (AID 575;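 active means viability at or below 30% in both replicate assays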;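 further: 100% = median of untreated cell wells with 0.1% DMSO on each plate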). The conditions noted are these: HUVEC proliferation, CellTiter-Glo luminescence, 72 h; at 10 µM; stronger effect = lower value.
A short description of assay [5]: growth inhibitors of H69AR lung tumor, primary screen, human, duplicate replicates (AID 580;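 active means viability at or under a set limit in both replicates, limit being median viability minus 3 SD, cut at about 48% in these data, passing the limit was not always enough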;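 further: 100% = mean luminescence of untreated wells and 0% = no signal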). As to conditions: H69AR lung tumor cells viability, ATP luminescence, 72 h; at 10 µM; stronger effect = lower value.
Assay [6] can be described thus: reversal of MRP1-mediated doxorubicin resistance, pilot screen, H69AR cells, doxorubicin co-treatment (AID 601;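 active means viability loss from added drug above about 55%, and viability with drug at most 40%, in both replicates, limit read from the data, passing the limit was not always enough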). As to conditions: CellTiter-Glo, 72 h, at 10 µM; for differential viability (reversal): stronger effect = higher value.
Assay [7] is described as follows: 384-well plate pilot, post-Golgi transport modulator project, inhibition of yeast transport mutant growth (AID 636; in the data active means inhibition above about 31%). As to conditions: absorbance 615 nm, about 18 h, stronger effect = higher value.
Assay [8] is described as follows: growth suppression of yeast trafficking mutant, preliminary HTS, modulators of trafficking downstream of Golgi apparatus project, 1536-format plate, OD 615 nm (AID 637). As to conditions: yeast transport mutant growth, absorbance 615 nm, 18 h; stronger effect = higher value.
The nature of assay [9]: OD615 S. cerevisiae growth inhibition, permissive medium, pilot counter-assay, permissive growth control for S. cerevisiae lifespan shortening project (AID 705;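 active means growth inhibition above 25% in both replicates, a cutoff set 3 SD above the mean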). The conditions noted are these: OD615, 24 h, at 10 µM, stronger effect = higher value.
Assay [10] is described as follows: Restrictive medium S. cerevisiae growth inhibition, OD615, pilot screen of yeast lifespan reduction project, restrictive growth control (AID 706;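 active means growth inhibition above a set limit, 3 SD over mean compound inhibition, in both replicates, cut at about 43% in these data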;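 further: modified DeaD lifespan yeast strain shifted to restrictive glucose medium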). As to conditions: OD615, 48 h, at 10 µM, stronger effect = higher value.
A short description of assay [11]: viability gain of MRP-1-high H69AR cells under doxorubicin, pilot screen, MRP-1 activator project, CellTiter-Glo, duplicate (AID 807;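 active means viability increase at or above a cutoff of the median across tested compounds plus 3 SD, cut at about 8.5% in these data, passing the limit was not always enough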;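 further: compound pretreatment 18-22 h then 72 h combined with doxorubicin; 0% = doxorubicin alone and 100% = vehicle without doxorubicin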). As to conditions: H69AR viability with doxorubicin, CellTiter-Glo luminescence; at 10 µM; stronger effect = higher value.
The nature of assay [12]: growth suppression of beta-catenin knockout HCT116, pilot screen, human colon tumor cells (AID 823;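 active means cell viability at or below a set limit in both duplicate runs, the limit being the all-compound median minus 4 SD, cut at about 23% in these data, passing the limit was not always enough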;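 further: 0% = wells killed by 20 µM Hyamine and 100% = untreated DMSO cell wells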). The conditions noted are these: CellTiter-Glo, 60 h, at 10 µM, stronger effect = lower value.
A short description of assay [13]: growth suppression of PTEN-deleted HCT116, pilot screen, cell-based, HCT116 clonal line, CellTiter-Glo (AID 824;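 active means viability at or below 27.92% in each of two runs, the all-compound median minus 4 SD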;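 further: 0% = 20 µM Hyamine control and 100% = vehicle cell control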). As to conditions: 60 h, at 10 µM, stronger effect = lower value.
A short description of assay [14]: inhibitors of the yeast RAM network, pilot screen, dse1pr::URA3 reporter, 5-FOA selection (AID 869;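 active means inhibition over a set limit, the all-compound mean plus 3 SD, in both replicate runs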;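 further: 0% = DMSO wells with no growth and 100% = 10 µM 1-NA-PP1 with full growth; RAM network block rescues cells from 5-FOA so hits raise OD615 growth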). As to conditions: S. cerevisiae dse1pr::URA3 5-FOA growth, OD615, 2 d; at 10 µM; stronger effect = higher value; strain carries analog-sensitive mutant Cbk1 kinase.
Where [15] appears, read: H69AR cells + 2 uM doxorubicin, measured here: viability with 2 uM doxorubicin, stronger effect = lower value.
The mark [16] stands for this setting: H69AR cells, compound alone cytotoxicity.

Molecules are shown by their SMILES. Records with an inconclusive call do not appear. Activity calls are given as the source filed them. Unless noted, no stated cut-off is given here; in the data, active means inhibition above about 30%; inactive means the rest.

Chain of Receptor tyrosine-protein kinase erbB-2 (Homo sapiens) (P04626 whole entry, looked up): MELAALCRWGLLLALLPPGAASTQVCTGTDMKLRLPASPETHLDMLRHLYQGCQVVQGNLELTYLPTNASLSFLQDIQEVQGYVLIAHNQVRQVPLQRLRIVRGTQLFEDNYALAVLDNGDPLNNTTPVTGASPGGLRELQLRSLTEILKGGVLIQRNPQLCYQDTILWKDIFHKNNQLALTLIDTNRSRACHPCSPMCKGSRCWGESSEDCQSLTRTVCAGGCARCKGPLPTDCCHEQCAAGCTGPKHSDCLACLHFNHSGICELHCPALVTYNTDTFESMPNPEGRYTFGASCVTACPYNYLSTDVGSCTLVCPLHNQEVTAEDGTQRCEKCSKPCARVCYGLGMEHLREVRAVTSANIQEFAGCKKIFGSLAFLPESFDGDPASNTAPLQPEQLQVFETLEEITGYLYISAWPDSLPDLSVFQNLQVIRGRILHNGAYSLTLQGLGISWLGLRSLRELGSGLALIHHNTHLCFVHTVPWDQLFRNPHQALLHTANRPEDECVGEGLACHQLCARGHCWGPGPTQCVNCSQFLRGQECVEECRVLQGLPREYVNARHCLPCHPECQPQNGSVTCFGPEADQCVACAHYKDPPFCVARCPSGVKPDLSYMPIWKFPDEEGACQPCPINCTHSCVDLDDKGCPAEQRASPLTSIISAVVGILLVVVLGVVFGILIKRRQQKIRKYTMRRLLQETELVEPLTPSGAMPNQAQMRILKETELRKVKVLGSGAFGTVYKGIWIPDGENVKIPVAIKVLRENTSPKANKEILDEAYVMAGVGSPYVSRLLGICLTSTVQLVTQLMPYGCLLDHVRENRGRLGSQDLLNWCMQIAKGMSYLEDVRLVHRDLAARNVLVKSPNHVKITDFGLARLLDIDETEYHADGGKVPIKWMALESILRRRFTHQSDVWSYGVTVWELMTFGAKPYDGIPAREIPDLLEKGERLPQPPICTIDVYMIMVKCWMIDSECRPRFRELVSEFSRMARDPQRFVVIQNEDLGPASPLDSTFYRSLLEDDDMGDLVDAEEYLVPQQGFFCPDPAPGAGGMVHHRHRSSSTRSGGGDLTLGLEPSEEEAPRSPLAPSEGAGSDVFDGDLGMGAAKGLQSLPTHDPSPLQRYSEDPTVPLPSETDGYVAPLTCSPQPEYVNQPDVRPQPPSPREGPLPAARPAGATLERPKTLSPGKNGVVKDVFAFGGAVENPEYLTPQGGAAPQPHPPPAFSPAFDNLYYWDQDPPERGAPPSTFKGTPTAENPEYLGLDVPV

Consider `O=C(Cn1ccc2ccccc2c1=O)NCCC(=O)N1CCN(C2CCCCC2)CC1`, for which the viability in assay [1] was 99.5%; in [3] it was 99.5% (inactive); in assay [4] it was 96.6% (inactive); in [5], 104% (inactive); in [6] (setting [15]) it was 81.7%; in assay [6] (setting [16]), 104%. Moreover, in assay [2], the Her2 level was 86.5% (inactive). In assay [6] (H69AR cells + 2 uM doxorubicin), the differential viability (reversal) was 22.2% (inactive). Besides, the inhibition was -3.2% (inactive) in assay [7] and 2.13% (inactive) in assay [8].

For `COc1ccc(CCNc2oc(-c3ccccc3OC)nc2C#N)cc1`, the viability was 88% in assay [1]; 88% (inactive) in [3]; 86.4% (inactive) in [4]; 95.2% (inactive) in assay [5]; 94.8% in [6] (setting [15]); 95.2% in assay [6] (setting [16]). Moreover, the Her2 level in [2] was 106% (inactive). Besides, the differential viability (reversal) in assay [6] (H69AR cells + 2 uM doxorubicin) was 0.34% (inactive). Further, the inhibition was -1.43% (inactive) in [7] and -11% (inactive) in [8].

With `COc1ccc(/C=N/n2cnnc2SCc2ccc(OC)cc2)cc1`, the viability in [1] was 83.5%; in [3], 83.5% (inactive); in [4], 87.6% (inactive); in assay [5], 89.9% (inactive); in [6] (setting [15]), 96.7%; in [6] (setting [16]), 89.9%. The viability in [12] was 90.6% (inactive); in assay [13] it was 93.9% (inactive). Moreover, the Her2 level in assay [2] is 90.5% (inactive). In addition, the differential viability (reversal) in [6] (H69AR cells + 2 uM doxorubicin) was -6.8% (inactive). Further, the inhibition is 0% (inactive) in [7], 4% (inactive) in assay [8] and 2.4% (inactive) in assay [14]. For the same molecule, the growth inhibition in assay [9] is 4.08% (inactive); in assay [10] it was 30.7% (inactive). Besides, the viability increase in assay [11] is 3.56% (inactive).

For the molecule `CCOC(=O)c1c(N)nn(C(=O)C(C)C)c1-c1ccccc1`, the viability in [1] was 97%; in [3] it was 97% (inactive); in assay [4], 82.5% (inactive); in assay [5] it was 109% (inactive); in assay [6] (setting [15]) it was 94%; in assay [6] (setting [16]), 109%. Further, in [2], the Her2 level was 119% (inactive). The differential viability (reversal) in assay [6] (H69AR cells + 2 uM doxorubicin) was 15% (inactive). Further, the inhibition is -5.95% (inactive) in assay [7] and -9.34% (inactive) in assay [8].

With `CCOc1ccccc1N1CCN(c2nc3ccccc3nc2C(C#N)C(=O)OC)CC1` (configuration not stated), the viability in assay [1] is 74%; in assay [3], 74% (inactive); in [4], 71.7% (inactive); in assay [5] it was 83.9% (inactive); in assay [6] (setting [15]), 88.5%; in [6] (setting [16]), 83.9%. For the same molecule, the Her2 level in assay [2] is 78% (inactive). Moreover, the differential viability (reversal) in [6] (H69AR cells + 2 uM doxorubicin) was -4.64% (inactive). The figures for the inhibition in assay [7] and in [8] were 1.45% (inactive) and -2.1% (inactive), respectively.

As to `COC(=O)c1ccnc(/C=N/O)c1`, the viability in assay [1] is 95%; in assay [3] it was 95% (inactive); in assay [4] it was 99.8% (inactive); in assay [5] it was 88.1% (inactive); in [6] (setting [15]), 81%; in [6] (setting [16]) it was 88.1%. The Her2 level in [2] is 76% (inactive). The differential viability (reversal) in assay [6] (H69AR cells + 2 uM doxorubicin) is 7.13% (inactive). The inhibition is -3.92% (inactive) in assay [7] and 2.7% (inactive) in [8].

Consider `COc1cc(C2c3c(n[nH]c3C)C(=O)N2c2ccc(C)cc2)ccc1O` (configuration not stated), for which the viability in [1] was 113%; in [3], 113% (inactive); in [4], 88.9% (inactive); in assay [5], 101% (inactive); in assay [6] (setting [15]), 97%; in assay [6] (setting [16]) it was 101%. In addition, in assay [2], the Her2 level is 73% (inactive). In addition, the differential viability (reversal) in assay [6] (H69AR cells + 2 uM doxorubicin) is 3.7% (inactive). Moreover, the inhibition was -3.87% (inactive) in [7] and -2.3% (inactive) in assay [8].

As to `CC(NC(=O)c1ccc2c(c1)OCO2)C(c1cccs1)N1CCOCC1` (configuration not stated), the viability in [1] was 97.5%; in assay [3], 97.5% (inactive); in assay [4], 106% (inactive); in [5] it was 105% (inactive); in assay [6] (setting [15]), 91.1%; in [6] (setting [16]), 105%. In assay [2], the Her2 level is 82.5% (inactive). The differential viability (reversal) in assay [6] (H69AR cells + 2 uM doxorubicin) is 13.5% (inactive). For the same molecule, the inhibition was -4.81% (inactive) in assay [7] and -0.95% (inactive) in assay [8].

As to `COc1cc(NC(=O)c2ccc(COCC(F)(F)F)o2)cc(OC)c1OC`, the viability in assay [1] was 95%; in assay [3] it was 95% (inactive); in assay [4] it was 92.8% (inactive); in assay [5], 99.6% (inactive); in assay [6] (setting [15]), 79.5%; in assay [6] (setting [16]) it was 99.6%. The Her2 level in [2] is 84% (inactive). Also, the differential viability (reversal) in [6] (H69AR cells + 2 uM doxorubicin) is 20.1% (inactive). The inhibition in [7] was -1.45% (inactive); in assay [8], 2.58% (inactive).

As to `O=C(CSc1nc2cc(Cl)ccc2s1)N1CCN(C(=O)c2ccco2)CC1`, the viability is 91% in [1]; 91% (inactive) in assay [3]; 91.6% (inactive) in assay [4]; 100% (inactive) in [5]; 99.5% in assay [6] (setting [15]); 100% in assay [6] (setting [16]). Also, in assay [2], the Her2 level is 84.5% (inactive). The differential viability (reversal) in assay [6] (H69AR cells + 2 uM doxorubicin) is 0.815% (inactive). Moreover, the inhibition in [7] was -3.87% (inactive); in assay [8] it was 0.97% (inactive).

In the case of `O=c1c[n+]([O-])c2ccccc2n1OCc1ccccn1`, the viability was 94% in assay [1]; 94% (inactive) in assay [3]; 94.7% (inactive) in assay [4]; 105% (inactive) in assay [5]; 92.7% in assay [6] (setting [15]); 105% in assay [6] (setting [16]). Besides, the Her2 level in assay [2] was 89.5% (inactive). Further, the differential viability (reversal) in [6] (H69AR cells + 2 uM doxorubicin) was 12.1% (inactive). For the same molecule, the inhibition in assay [7] was -2.11% (inactive); in assay [8], -4.29% (inactive).

For `COc1ccc(CCNS(=O)(=O)c2ccc3c(c2)CCN3C(=O)CCC(=O)O)cc1OC`, the viability in assay [1] was 104%; in assay [3] it was 104% (inactive); in assay [4], 88.6% (inactive); in [5] it was 94.1% (inactive); in assay [6] (setting [15]) it was 89.8%; in assay [6] (setting [16]), 94.1%. Besides, the Her2 level in [2] was 89% (inactive). The differential viability (reversal) in [6] (H69AR cells + 2 uM doxorubicin) is 4.3% (inactive). Besides, the figures for the inhibition in assay [7] and in [8] were -2.37% (inactive) and -4.91% (inactive), respectively.

As to `COc1ccc(-c2nc(CS(=O)CC(=O)N3CCCC3)c(C)o2)cc1` (configuration not stated), the viability was 92.5% in [1]; 92.5% (inactive) in [3]; 80.8% (inactive) in assay [4]; 83.9% (inactive) in assay [5]; 81.8% in assay [6] (setting [15]); 83.9% in assay [6] (setting [16]). Also, the viability in [12] is 91.8% (inactive); in [13], 90.7% (inactive). In assay [2], the Her2 level was 91% (inactive). In addition, in assay [6] (H69AR cells + 2 uM doxorubicin), the differential viability (reversal) is 2.07% (inactive). The inhibition is -2.67% (inactive) in assay [7], 3.77% (inactive) in [8] and 2.27% (inactive) in assay [14]. The growth inhibition in assay [9] is -4.09% (inactive); in assay [10], 5.46% (inactive). Moreover, in assay [11], the viability increase was -2.14% (inactive).

In the case of `Cc1ccnc(N2CCN(C(=O)CSc3nc4ccccc4nc3N3CCCCC3)CC2)c1`, the viability in assay [1] was 109%; in assay [3], 109% (inactive); in [4], 62% (inactive); in assay [5], 92.7% (inactive); in [6] (setting [15]), 83%; in assay [6] (setting [16]) it was 92.7%. In addition, the Her2 level in [2] was 70.5% (inactive). The differential viability (reversal) in [6] (H69AR cells + 2 uM doxorubicin) was 9.7% (inactive). Moreover, the figures for the inhibition in [7] and in assay [8] were -3.03% (inactive) and -2.83% (inactive), respectively.

For the molecule `CC1CCC(NC(=O)C2CCN(c3cnccn3)CC2)CC1` (configuration not stated), the viability in assay [1] is 96%; in assay [3], 96% (inactive); in [4], 88.6% (inactive); in assay [5], 92.5% (inactive); in assay [6] (setting [15]), 81.2%; in assay [6] (setting [16]), 92.5%. In addition, the Her2 level in assay [2] is 95% (inactive). For the same molecule, the differential viability (reversal) in [6] (H69AR cells + 2 uM doxorubicin) is 11.3% (inactive). Also, the inhibition is -1.76% (inactive) in assay [7] and -2.7% (inactive) in [8].
